High-throughput results from PubChem BioAssay.
A selection: hits, their analogues and other compounds. The true share with any hit is near 3.5%.
GPR151 ag – activators of human GPR151, primary screen, cell-based, PathHunter beta-arrestin, luminescence | activation, % at 11.2 µM | hit rate 1% among 650,000 | G-protein coupled receptor 151 (Homo sapiens), Q8TDV0 | AID 1508602, 2020 | PathHunter beta-arrestin GPR151 cells; in the data active = activation above about 4.9%
TEAD-YAP block – TEAD-YAP interaction inhibition, primary screen, TEAD-YAP interaction inhibitor project, luminescence, HEK-TIYL cells; TEAD-Gal4/YAP UAS-luciferase luminescence; inhibition, % at 9.12 µM; hit rate 1.4% among 640,000; AID 1259422, 2018; in the data active = inhibition above about 32%
FBW7 activator – FBW7 E3 ligase activators, primary screen, biochemical, AlphaScreen, human; AlphaScreen FBW7–phospho-cyclin E peptide binding, activator screen; hit rate 0.13% among 650,000; normalized activity (activation), % at 26.1 µM; AID 1259310, 2017; F-box/WD repeat-containing protein 7 (Homo sapiens), Q969H0; in the data active = normalized activity above about 1.9%;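 note: purified mutant Fbw7 with reduced substrate affinity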
MITF inh – MITF inhibitors, primary screen, biochemical, AlphaScreen, human; inhibition, % at 2.6 µM; Microphthalmia-associated transcription factor (Homo sapiens), O75030; AlphaScreen MITF homodimerization, bead proximity signal; AID 1259374, 2018; hit rate 0.91% among 650,000; in the data active = inhibition above about 50%
GPR151 conf act – GPR151 activators, triplicate retest, confirmation, cell-based, PathHunter beta-arrestin, luminescence. shares compounds with GPR151 ag. GPR151 PathHunter beta-arrestin cells, 90 min; % of EA-reagent control over plate median. activation, % at 11.2 µM. 6,700 tested, under 10 active. AID 1508609, 2020;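 active = mean percent activation across replicates above the confirmation screen cutoff of 4.91%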
GPR119 counter – GPR119 activators in beta-arrestin cells, counter-screen for GPR151 activator project, cell-based, PathHunter beta-arrestin, luminescence, triplicate. shares compounds with GPR151 ag. 90 min; 0 = compound-well median, 100 = enzyme-acceptor control. activation, % at 11.2 µM. hit rate 0.3% among 6,700. AID 1508611, 2020;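 active = mean percent activation in the counterscreen above 29.09%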;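 note: counterscreen on off-target GPR119 to flag nonselective hits from the GPR151 activator screen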
Target sequence (Q8TDV5 whole entry, looked up): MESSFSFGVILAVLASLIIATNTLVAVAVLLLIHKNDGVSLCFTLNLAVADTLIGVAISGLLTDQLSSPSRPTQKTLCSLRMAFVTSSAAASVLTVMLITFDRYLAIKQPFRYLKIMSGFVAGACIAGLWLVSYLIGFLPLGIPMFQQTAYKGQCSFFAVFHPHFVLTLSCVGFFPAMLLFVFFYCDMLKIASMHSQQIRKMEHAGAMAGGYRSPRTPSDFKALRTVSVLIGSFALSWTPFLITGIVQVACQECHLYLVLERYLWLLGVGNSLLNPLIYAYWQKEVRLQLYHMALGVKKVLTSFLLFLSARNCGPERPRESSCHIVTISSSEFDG
Numbers stand for hits; i = inactive; nt = not tested or not shown; ! = not confirmed by another sample.

SMILES	GPR151 ag	TEAD-YAP block	FBW7 activator	MITF inh	GPR151 conf act	GPR119 counter
Cc1cnc(Nc2ccncn2)nc1NC1CC1	5.7	i	i	i	i	i
COCCNC(=O)c1sc2ncnc(N3CCc4ccccc4C3)c2c1C	5.3	i	i	i	i	i
CCOC(=O)C1CCCN(C(=O)CNC(=O)Cn2cnc3sc4c(c3c2=O)CCCC4)C1 (centres undefined)	i	i	i	i	nt	nt
Nc1ccc2nc(/C=C/c3ccccc3)[nH]c2c1	i	i	i	i	nt	nt
COc1ccc(C(=O)NCCS(=O)(=O)NCCCOC(C)C)cc1	5.2	i	i	i	i	i
COc1cc(C(C)=O)ccc1OCCCN1CCN(C)CC1	i	i	i	i	nt	nt
Cc1cc(C)nc(N/N=C/c2cc([N+](=O)[O-])ccc2O)n1	i	i	i	i	nt	nt
CCC(Sc1nc2ccccc2c2nc(C)nn12)C(=O)NCc1ccco1 (centres undefined)	8.7	i	i	i	i	i
COC(=O)N1CCc2c(sc(NC(=O)c3ccc(C)c(C)c3)c2-c2nc3ccccc3s2)C1	i	i	i	i	nt	nt
CNc1cc(N2CCN(S(=O)(=O)c3ccccc3)CC2)ccc1[N+](=O)[O-]	i	i	i	i	nt	nt
CN(C)NC1=CC(=[N+]2CCCC2)CC(C)(C)C1	i	i	i	i	nt	nt
Cc1cccc(N2CCN(C(=O)CCNc3c(N4CCCC4)c(=O)c3=O)CC2)c1C	i	i	i	i	nt	nt
CC1CCC(N2CCN(Cc3ccc(F)cc3)CC2)CC1 (centres undefined)	i	i	i	i	nt	nt
Cc1cc(NCCOc2ccccc2)nc(Nc2ccncc2)n1	i	i	i	i	nt	nt
OCCNc1nc(-c2csc3ccccc23)nc2c1ncn2Cc1ccc(C(F)(F)F)cc1	6.1	i	i	i	i	i
O=c1c2sc(=S)n(-c3ccccc3F)c2nc(SCC2OCCO2)n1-c1ccc(F)cc1	i	i	i	i	nt	nt
CCCCC(C(=O)Nc1cccc(C)c1)N1C(=O)c2cc(Cl)c(Cl)cc2C1=O (centres undefined)	8.3	i	i	i	i	i
COc1ccc(/C=C/C(=O)Nc2cc([N+](=O)[O-])ccc2OC)cc1Br	5.4	i	i	i	i	i
CCOC(CCn1c(SC(CC)C(=O)NCc2cccnc2)nc2ccccc2c1=O)OCC (centres undefined)	7.0	i	i	i	i	i
COc1ccc(OC)c(C2NC(C(=O)O)C3C(=O)N(c4cccc(C(=O)O)c4)C(=O)C23)c1 (centres undefined)	5.0	i	i	i	i	i
OCc1cccc(-c2cnc3ccc(NCc4cccs4)nn23)c1	i	i	i	i	nt	nt
CCc1nc(SCC(=O)c2ccc(OC)c(C)c2)n[nH]1	i	i	i	i	nt	nt
COc1ccc(CCN2CCC(NCc3cccc(N(C)C)c3)CC2)cc1	5.5!	i	i	i	i	i
CC(=O)c1ccc(NC(=S)Nc2cc([N+](=O)[O-])ccc2C)cc1	6.3	i	i	i	i	i
Cc1ccc(C(=O)CSc2nc(N)cc(=O)[nH]2)cc1C	5.9	i	i	i	i	i
O=C1CCCN1CCn1cnc2c(Nc3ccc(N4CCOCC4)cc3)nc(N3CCc4ccccc4C3)nc21	12.6	i	i	i	i	i
Cc1cc(NCc2ccccc2)nc(-c2ccc(N3CCN(C)CC3)cc2)n1	14	i	i	i	i	i
O=C(CCCn1cnc(-c2ccccc2)cc1=O)NCCc1csc(-c2ccccc2)n1	9.2	i	i	i	i	i
O=C(O)Cn1c(=S)[nH]c2ccsc2c1=O	i	i	i	i	nt	nt
CSc1nc2ccccc2c(=O)n1C1CCCCC1	5.3	i	i	i	i	i
